HTT promoter inh: inhibits huntingtin promoter activity; 48,000 compounds, 0.93% hits; HEK293 HTT promoter firefly luciferase reporter, 24 h; Potency, µM (top dose mostly 57.5 µM), for the others: top-dose activity change, negative = inhibition, usual class: inhibitors; further: nearly all actives have a fitted effect of over 50% in size
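Firefly luciferase readout (Dual-Glo, 10 min RT) after 24 h, 37 °C compound exposure (final up to 57.5 uM) of HEK293 reporter cells cultured 24 h beforehand; PTC124 at 50 uM final as control inhibitor; activity scaled vehicle 0%, zero RLU -100%.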
GALC G270D up: enhancers of human galactocerebrosidase G270D mutant activity in cells. P54803. 145M-Twi-hGALC-G270D cells (Twitcher mouse brain line with human GALC G270D), HMU-beta-Gal fluorescence, 48 h. Potency, µM (top dose mostly 57.5 µM), usual class: activators. 45,000 compounds, 0.1% hits. AID 1159614; further: 0% is about no effect; nearly all actives have a fitted effect of over 65% in size
Target sequence (P54803 whole entry G286D): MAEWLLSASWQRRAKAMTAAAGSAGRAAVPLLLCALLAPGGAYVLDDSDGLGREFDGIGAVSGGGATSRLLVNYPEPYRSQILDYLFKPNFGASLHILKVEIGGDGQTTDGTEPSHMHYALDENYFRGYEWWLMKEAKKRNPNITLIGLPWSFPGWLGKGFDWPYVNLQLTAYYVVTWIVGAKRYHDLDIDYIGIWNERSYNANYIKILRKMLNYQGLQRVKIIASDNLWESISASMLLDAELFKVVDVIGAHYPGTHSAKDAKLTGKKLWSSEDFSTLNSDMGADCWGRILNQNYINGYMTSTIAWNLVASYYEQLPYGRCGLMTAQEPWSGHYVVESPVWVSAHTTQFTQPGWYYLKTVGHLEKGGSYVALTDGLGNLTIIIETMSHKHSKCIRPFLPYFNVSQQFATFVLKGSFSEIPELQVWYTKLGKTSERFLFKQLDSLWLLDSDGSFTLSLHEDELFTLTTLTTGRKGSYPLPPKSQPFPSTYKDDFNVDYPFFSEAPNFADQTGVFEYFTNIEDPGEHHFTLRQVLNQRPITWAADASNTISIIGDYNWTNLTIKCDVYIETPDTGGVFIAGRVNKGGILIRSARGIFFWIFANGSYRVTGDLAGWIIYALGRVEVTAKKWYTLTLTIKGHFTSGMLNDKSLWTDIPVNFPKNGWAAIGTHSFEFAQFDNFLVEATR
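Live 145M-Twi cells (Twitcher mouse brain-derived, GALC-null) stably expressing human GALC-G270D, with a wild-type GALC line, were compound-treated. Residual GALC activity was then read as fluorescence from 0.1 mM final HMU-β-gal at pH 5.2; higher signal means activation.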
HTT-AS promoter: HTT-AS promoter activation; HEK293 HTT-AS promoter firefly luciferase reporter, 24 h; response scale: percent change from vehicle, -100% = no light; Potency, µM (highest dose often 57.5 µM), for inactives: top-dose activity change, positive = activation, most hits filed as activators; 48,000 compounds, 0.24% hits; further: nearly all actives have a fitted effect of over 55% in size
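Quantitative HTS used concentration series of up to 57.5 uM final on HEK293 luciferase reporter cells, 24 h at 37 degrees C. Readout was Dual-Glo firefly luminescence.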
Active calls of the source: *; [ ] = remark or other dose. Rows were chosen to be rich in hits. Some 1.3% of all compounds tested hit in one or more screens of this group. The call rests on the fitted dose curve; in most records, active means well fitted curve in the direction sought with a large enough effect; inconclusive means small, poorly fitted or top-dose-only effect, or another doubt; inactive means no such curve, though single readings can be large; an effect the other way counts as inactive or inconclusive. Potency means the concentration at half of the fitted maximal effect.

For Cc1[nH]c(C=C2C(=O)Nc3ccccc32)c(C)c1CCC(=O)O the results were HTT promoter inh inconclusive and HTT-AS promoter -90.3%.
COc1ccccc1C(=O)OCc1cc(=O)n2c(C)csc2n1 was read as HTT promoter inh 58.6%, GALC G270D up inactive and HTT-AS promoter 11.2µM*.
For Cc1ccccc1NCc1cccn1-c1nnc(N2CCC(C)CC2)s1 the results were HTT promoter inh -13.7%, GALC G270D up inactive and HTT-AS promoter -3.5%.
`Cc1cccc(N2CCN(c3ncnc4onc(-c5ccc(F)cc5)c34)CC2C)c1` (stereo not given) gave HTT promoter inh inconclusive, GALC G270D up inactive and HTT-AS promoter -35.3%.
For CCC(C)NC(=O)CSCc1nc(-c2ccc(C)cc2)oc1C (stereo not given) the results were HTT promoter inh inconclusive, GALC G270D up inactive and HTT-AS promoter -18.6%.
For CCc1nn(C(C)C(=O)N2CCN(c3ccccc3)CC2)c(=O)c2cc3occc3n12 (stereo not given) the results were HTT promoter inh -28.7%, GALC G270D up inactive and HTT-AS promoter -30.6%.
COc1cccc([C@@H](C)NCCCc2ccccc2Cl)c1 was read as HTT promoter inh 183.3% and HTT-AS promoter inconclusive.
For CCC[C@H](NC(=O)C(C#N)=Cc1cccc(Br)n1)c1ccccc1 the results were HTT promoter inh inconclusive and HTT-AS promoter -94.4%.
For CCOc1ccc(S(=O)(=O)NCCc2csc3nc(-c4ccc(OC)c(OC)c4)nn23)cc1 the results were HTT promoter inh 16.5%, GALC G270D up inactive and HTT-AS promoter -3.3%.
COc1ccc(CNC(=O)C(=O)NCC(c2cccnc2)N2CCN(c3ccccc3F)CC2)cc1 (stereo not given) was read as HTT promoter inh 12.6µM*, GALC G270D up inactive and HTT-AS promoter -47.9%.
CN(C(=O)c1ccc(F)cc1C(F)(F)F)C1CCN(c2nnc(-c3ccnn3C)c3ccccc23)CC1 was read as HTT promoter inh inconclusive and HTT-AS promoter -37.0%.
`Cc1oc(-c2ccc(C(=O)Nc3cccc(C(F)(F)F)c3)cc2)nc1CSc1ccccc1` gave HTT promoter inh 1.78µM*, GALC G270D up inactive and HTT-AS promoter -88.7%.
Screening COc1ccc(-c2noc(CSc3nc(N)cc(=O)[nH]3)n2)cc1 returned HTT promoter inh 22.4µM*, GALC G270D up inactive and HTT-AS promoter -90.7%.
`COc1cc(CNC(=O)c2ccc3nc(CCc4ccccc4)oc3c2)cc(OC)c1OC` gave HTT promoter inh inconclusive, GALC G270D up inactive and HTT-AS promoter -11.4%.
Screening c1ccc(N2CCN(c3ncnc4c3nc3n4CCCC3)CC2)cc1 returned HTT promoter inh 12.6µM*, GALC G270D up inactive and HTT-AS promoter -64.6%.
COc1ccc(-c2ccc3ncc4c(c3c2)n(-c2ccc(N3CCNCC3)c(C(F)(F)F)c2)c(=O)n4C)cn1 was read as HTT promoter inh inconclusive and HTT-AS promoter -93.5%.
`O=C(Nc1nc2c(F)cccc2s1)c1ccc(S(=O)(=O)N2CCCc3ccccc32)cc1` gave HTT promoter inh 0.8%, GALC G270D up inactive and HTT-AS promoter -8.9%.
Cc1nc(NC(=O)N2CCC[C@@H]2C(N)=O)sc1-c1csc(C(C)(C)C)n1 was read as HTT promoter inh -4.7% and HTT-AS promoter 10.2%.
Screening CC(C)c1onc(-c2c(Cl)cccc2Cl)c1COc1ccc(C=Cc2cccc(C(=O)O)c2)c(Cl)c1 returned HTT promoter inh 23.0% and HTT-AS promoter inconclusive.
For Cn1c(=O)c(=O)n(C)c2cc(S(=O)(=O)N3CCCC3C(=O)Nc3ccc(F)cc3)ccc21 (stereo not given) the results were HTT promoter inh -11.3%, GALC G270D up inactive and HTT-AS promoter -3.8%.
COc1ccc2c(c1)CCc1c(C(=O)Nc3c(C)nn(Cc4ccc(C)cc4)c3C)noc1-2 was read as HTT promoter inh 22.4µM*, GALC G270D up inactive and HTT-AS promoter -46.9%.
Screening COc1ccc(NCc2cccn2-c2nnc(N3CCCCC3)s2)cc1OC returned HTT promoter inh 7.94µM*, GALC G270D up inactive and HTT-AS promoter -54.4%.
CCOc1ccc(-c2nc(CSCC(=O)N3CCN(c4cccc(C(F)(F)F)c4)CC3)c(C)o2)cc1 was read as HTT promoter inh 15.8µM*, GALC G270D up inactive and HTT-AS promoter -51.8%.
`Cc1ccc(NCc2cccn2-c2nnc(N3CCC(C(=O)NCCc4ccc(Cl)cc4)CC3)s2)cc1` gave HTT promoter inh inconclusive, GALC G270D up inactive and HTT-AS promoter -31.9%.
Screening COC(=O)CSCc1nc(-c2ccc(C(=O)OC)cc2)oc1C returned HTT promoter inh 2µM*, GALC G270D up inactive and HTT-AS promoter -90.1%.
Screening Cc1nc2cc(-c3ccccc3)nn2c(C)c1CCC(=O)N1CCN(c2ccccc2)CC1 returned HTT promoter inh 2.51µM*, GALC G270D up inactive and HTT-AS promoter -67.5%.
Screening COc1ccc(NC(=O)c2ccc(-c3nc(CSc4ccc(C)cc4)c(C)o3)cc2)cc1Cl returned HTT promoter inh 4.47µM*, GALC G270D up inactive and HTT-AS promoter -8.0%.
Screening OCc1ccccc1O[C@@H]1O[C@H](CO)[C@H](O)[C@H](O)[C@H]1O returned HTT promoter inh -9.0% and HTT-AS promoter -5.6%.
Screening Cn1c(=O)c(Oc2ccc(F)cc2F)cc2cnc(NC3CCOCC3)nc21 returned HTT promoter inh -5.4% and HTT-AS promoter -16.6%.
For O=S(=O)(c1ccc(Cl)cc1)N1CCC(c2ccncc2)CC1 the results were HTT promoter inh -7.5%, GALC G270D up inactive and HTT-AS promoter -7.6%.
`Cc1nc(C2CCCCC2)c(-c2ccc(S(N)(=O)=O)c(F)c2)o1` gave HTT promoter inh -27.0%, GALC G270D up inactive and HTT-AS promoter -26.7%.
For CC(=O)c1ccc(NC(=O)c2ccc(-c3nc(CSc4ccccc4)c(C)o3)cc2)cc1 the results were HTT promoter inh inconclusive, GALC G270D up inactive and HTT-AS promoter -31.2%.
Screening O=S(=O)(c1ccccc1)N1CCC(c2ccncc2)CC1 returned HTT promoter inh inconclusive, GALC G270D up inactive and HTT-AS promoter -42.7%.
Screening O=C1NC(=O)C(=Cc2ccc3nccnc3c2)S1 returned HTT promoter inh 12.9%[25.2 µM] and HTT-AS promoter inconclusive.
For Cc1nn(C(C)C(=O)N2CCN(c3ccc(Cl)cc3)CC2)c(=O)c2cc3occc3n12 (stereo not given) the results were HTT promoter inh 25.1µM*, GALC G270D up inactive and HTT-AS promoter -55.7%.
For CCOC(=O)N1CCc2c(sc(NCc3ccc(OCC)cc3)c2C(=O)Nc2ccc(OC)cc2OC)C1 the results were HTT promoter inh 10µM*, GALC G270D up inactive and HTT-AS promoter -82.0%.
Screening C[C@@H]1CCO[C@H]2Cn3cc(C(=O)NCc4ccc(F)cc4F)c(=O)c(O)c3C(=O)N12 returned HTT promoter inh 8.5% and HTT-AS promoter 21.5%.
`CCc1cccc(CC)c1NC(=O)N1Cc2[nH]nc(NC(=O)c3ccc(N4CCN(C)CC4)cc3)c2C1` gave HTT promoter inh 0.6% and HTT-AS promoter -16.1%.
